HT1080 IDH1KD tx: toxicity to HT-1080 IDH1 knockdown cells (counter line); 360,000 compounds, 2% hits; HT-1080 IDH1 knockdown viability, ATP luminescence, 48 h; Potency, µM (series often up to 46.1 µM), inactives show top-dose activity, negative = toxicity, hits mostly cytotoxic;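 also: 0% = DMSO wells and -100% = cell-free medium wells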
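HT-1080-IDH1KD cells (IDH1 knocked down), 750/well in RPMI with 5% FBS, treated with compound 48 h at 37 degrees C. Viability by CellTiter-Glo luminescence, normalised to DMSO and no-cell wells; concentration-response curves classed.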
HT1080-NT tox: kills 2HG-producing HT-1080-NT fibrosarcoma cells. 360,000 compounds, 1.6% hits. HT-1080-NT fibrosarcoma viability, CellTiter-Glo ATP luminescence, 48 h. Potency, µM (series often up to 46.1 µM), without a hit: top-dose activity, negative = less viability, actives largely listed as cytotoxic. AID 686970;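 also: NT is the 2HG producing partner of a matched IDH1 knockdown line; 0% = DMSO-treated cells and -100% = media-only wells without cells; nearly all actives have a fitted effect of over 55% in size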
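750 cells/well, RPMI + 5% FBS; 2 h settle, compound pin-transfer, 48 h at 37 degrees C. CellTiter-Glo 10 min RT, luminescence. Normalized to DMSO and media-only wells.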
SW480 rerep: induces DNA re-replication in SW480 colon adenocarcinoma cells; SW480 DNA re-replication, Hoechst DNA content imaging, 48 h; Potency, µM (top dose mostly 46.1 µM), inactives show at the top dose re-replication activation, most hits filed as activators; 340,000 compounds, 1.8% hits; AID 624297; also: % of control where 0% means no effect; nearly all actives have a fitted effect of over 55% in size
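Hoechst fluorescence of nuclei (405 nm excitation, 500-530 nm emission) measured by plate-scanning imager after 48 hr compound exposure at 37 C; re-replication scored as increased number of nuclei with elevated intensity.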
MCF10A rerep: inducers of DNA re-replication in MCF 10A breast cells; MCF 10A DNA re-replication, Hoechst nuclear intensity, 48 h; AID 624296; 350,000 compounds, 2.9% hits; Potency, µM (series often up to 46.1 µM), without a hit: top-dose activity, positive = re-replication, hits mostly activators; also: % of control where 0% means no effect; nearly all actives have a fitted effect of over 50% in size
KB-3-1 cytotox: kills parental KB-3-1 adenocarcinoma cells | KB-3-1 viability, CellTiter-Glo ATP luminescence, 72 h | Potency, µM (doses to about 46.1 µM), actives largely listed as cytotoxic | AID 1347075 | 400,000 compounds, 1.4% hits; also: % is scaled to controls: 0 for no effect and ±100 for the full control effect; nearly all actives have a fitted effect of over 60% in size
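Using CellTiter-Glo luminescence, growth of non-resistant KB-3-1 adenocarcinoma cells is assessed 72 h after pin-tool compound addition at 37 °C. Normalized responses across the concentration series yield fitted curves.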
KB-V1 MDR tox: KB-V1 MDR subline cytotoxicity | KB-V1 MDR cells viability, CellTiter-Glo, 72 h | Potency, µM (titrated, usually from 46.1 µM), most hits filed as cytotoxic | 400,000 compounds, 3.4% hits; also: % is scaled to controls: 0 for no effect and ±100 for the full control effect; nearly all actives have a fitted effect of over 60% in size
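Cytotoxicity via CellTiter-Glo luminescence after 72 h compound exposure at 37 degrees C. Cells: drug-selected KB-V1 line, DMEM phenol-red free plus 10% FBS. Compounds tested at multiple concentrations; normalized data fitted to concentration-effect curves.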
* marks the source's active call; other numbers are inactive results; i = inactive; ? = inconclusive; nt = not tested or not shown; [ ] = dose if it differs, or a comment. In the library only some 7.9% were active in any assay of this set; here they are far more common. Calls follow the shape of the dose curve; as a rule, active = well fitted curve in the direction sought with a large enough effect; inconclusive = small, poorly fitted or top-dose-only effect, or another doubt; inactive = no such curve, though single readings can be large; an effect the other way counts as inactive or inconclusive. Potency is read from the fitted curve at half-maximal effect.

SMILES	HT1080 IDH1KD tx	HT1080-NT tox	SW480 rerep	MCF10A rerep	KB-3-1 cytotox	KB-V1 MDR tox
Clc1ccc(-c2csc3ncnc(N4CCc5ccccc5C4)c23)cc1	-10%	-3%	-9%	?	i	16µM*
CCOC(=O)[C@]12CCCC=C1N(Cc1ccc3c(c1)OCO3)C(=O)[C@H](CC(=O)N1CCC(c3ccccc3)CC1)C2	?	?	nt	nt	?	23µM*
CCN(CC)c1ccc(/C=C/c2ccc3ccccc3n2)cc1	nt	nt	nt	nt	2.3µM*	?
C[C@@H]1CN([C@@H](C)CO)C(=O)CCCn2nncc2CO[C@@H]1CN(C)S(=O)(=O)c1ccccc1	-2%	-6%	nt	nt	i	i
CN(C)N1C(N)=C(C#N)C(c2ccc3c(c2)OCO3)C2=C1CC(C)(C)CC2=O (stereo unspecified)	3%	4%	2%	-7%	i	i
O=C(COC(=O)/C=C/c1cccc(Cl)c1)NC1CC1	-3%	-2%	-10%	0%	i	i
COc1cc(S(=O)(=O)Nc2ccccc2N2CCCCC2)ccc1NC(C)=O	8.2µM*	16µM*	?	18µM*	i	i
Cc1nn(Cc2ccc(C(=O)Nc3ccc(C(=O)OC(C)C)cc3)o2)c(C)c1Cl	?	?	-1%	?	i	23µM*
Cc1noc(C)c1NC(=O)Nc1ccc2c(c1)C(=O)N([C@H](C)CO)C[C@@H](C)[C@@H](CN(C)S(=O)(=O)c1cn(C)cn1)OCCCC[C@H](C)O2	5%	5%	nt	nt	i	i
Cc1cccc(NC(=O)CSc2nc3ccccc3nc2N2CCCC2)c1C	3%	0%	1%	?	i	i
Cc1ccc(-c2nc(C)sc2CC(=O)OCC(=O)Nc2cccc([N+](=O)[O-])c2)cc1	-18%	-8%	-1%	24%	i	i
CC(NCC(=O)NCCc1ccc(S(N)(=O)=O)cc1)c1ccc(F)cc1 (stereo unspecified)	-2%	-2%	26µM*	-5%	i	i
Cc1nc(-c2ccccc2)nc2sc(C(=O)c3ccc(F)cc3)c(N)c12	0%	5%	16µM*	10µM*	i	i
CC/C(C)=N/NC(=O)c1[nH]c2ccc(C)cc2c1-c1ccccc1	?	?	?	12µM*	i	i
CCCNC(=O)c1cc(C2CCCN(C(=O)c3cc(C(C)(C)C)nn3C)C2)on1 (stereo unspecified)	2%	5%	nt	nt	i	i
CN1/C(=C/C(=O)C2CC2)C(C)(C)c2ccccc21	-4%	2%	8%	-14%	i	i
Cc1ccc(C)c(S(=O)(=O)N2CCCOC2CNC(=O)C(=O)NCc2ccco2)c1 (stereo unspecified)	-9%	-9%	8%	-1%	?	23µM*
CCOC(=O)C1=CC[C@H]2c3c(c4ccc(OC)cc4n3C)C(=O)C1N2S(=O)(=O)c1ccc(C)cc1	?	18µM*	?	?	?	?
CNC(=O)/C(C#N)=C/c1c(N(Cc2ccccc2)Cc2ccccc2)nc2c(C)cccn2c1=O	?	18µM*	0%	?	16µM*	23µM*
COc1ccc(NC(=O)c2c(NC(=O)COc3ccc(Cl)cc3)sc3c2CCCCC3)cc1	nt	nt	nt	nt	i	i
CCOC(=O)CCCCCC(=O)Nc1ccc2c(c1)C(=O)N([C@H](C)CO)C[C@H](C)[C@@H](CN(C)C(=O)Nc1ccccc1)OCCCC[C@@H](C)O2	-3%	3%	nt	nt	i	i
Cc1onc(-c2c(F)cccc2Cl)c1C(=O)OCC(=O)Nc1cccc(S(=O)(=O)N(C)C)c1	-14%	-6%	-1%	7%	?	4.1µM*
Cc1ccc(-c2csc(N3CCN(CCCn4c(C(F)(F)F)nc5ccccc54)CC3)n2)cc1	-8%	?	28%	18%	?	i
CC(C)C[C@H]1CNC(=O)C(=O)N1C[C@@H]1CCCN1C[C@H](CC(C)C)N1C[C@H](Cc2ccc(O)cc2)N(CCc2ccccc2)C(=O)C1=O	7%	-1%	nt	nt	i	i
CC1(C)N=C(N)N=C(N)N1c1ccc(OCC(=O)N2CCOCC2)c(Cl)c1	0.13µM*	0.52µM*	nt	nt	?	i
SMILES	HT1080 IDH1KD tx	HT1080-NT tox	SW480 rerep	MCF10A rerep	KB-3-1 cytotox	KB-V1 MDR tox
CC(C)C[C@H](NC(=O)c1nc[nH]c1C(=O)N1CCN(c2ccccc2)CC1)C(=O)OCc1ccccc1	5%	1%	1%[9.22 µM]	12µM*	i	i
NC(=O)C1CCN(C(=O)CCc2nc3sc4c(c3c(=O)[nH]2)CCCC4)CC1	0%	3%	0%	-3%	i	i
CC1=NN(c2nc(-c3ccccc3)cs2)C(=O)C1	14%	2%	-3%	?	i	i
COc1ccc(-c2csc(NC(=O)CCn3cnc4ccccc4c3=O)n2)cc1OC	-2%	-6%	0%	-5%	i	18µM*
CCOc1ccc(S(=O)(=O)Nc2ccc(O)c(Sc3ncn[nH]3)c2)cc1	0%	1%	-2%	11%	i	i
CC(C)COc1ccc(-c2nnc(-c3ccco3)o2)cc1	-3%	0%	?	-178%[0.0737 µM]	i	i
CC(=O)Nc1ccc(NC(=O)CCc2nc3ccccc3c(=O)[nH]2)cc1	19%	11%	-4%	-4%	i	i
O=C(CSc1ncc2c(n1)-c1ccccc1N(Cc1ccccc1)S2(=O)=O)Nc1ccccc1	nt	nt	nt	nt	i	i
Cc1ccc(-c2nc(N=Nc3ccc(O)cc3)n[nH]2)cc1	-15%	12%	-3%	?	i	13µM*
COc1ccc(C(=O)NCCn2cc(SCC(=O)NCC3CCCO3)c3ccccc32)cc1 (stereo unspecified)	-1%	-2%	10%	?	i	i
COc1cc(NC(=O)CSc2nc(-c3ccc(C(C)C)cc3)no2)cc(OC)c1	nt	nt	nt	nt	i	i
COc1cccc(CNC(=O)Cn2nc(C)c3sc4ccccc4c3c2=O)c1OC	nt	nt	nt	nt	i	i
CCOc1ccc(NC(=O)CN2CCCC2c2cccs2)cc1S(=O)(=O)N1CCCCC1 (stereo unspecified)	-3%	1%	9%	11%	?	i
C=C(C(=O)c1ccccc1)C(C)C(=C)C(=O)c1ccccc1	5.8µM*	8.2µM*	7.3µM*	2.9µM*	?	3.3µM*
FC(F)(F)c1cccc(N2CCN(c3ccc4nnc(-c5ccccc5)n4n3)CC2)c1	-12%	-2%	6%	?	i	16µM*
COc1ccc(CCNC(=O)c2cc3c(=O)n4cccc(C)c4nc3n(CCCN3CCOCC3)c2=N)cc1	-27%	?	2.6µM*	?	i	i
C=CCn1c(SCc2csc(-c3ccc(Cl)cc3)n2)nnc1-c1ccccc1OC	?	-19%	nt	?	?	21µM*
COc1cccc(-n2c(C)cc(/C=C3/C(=N)N4C(=NC3=O)SN=C4S(C)(=O)=O)c2C)c1	?	-11%	5%	16µM*	i	i
COc1ccc(-c2nnc(SCC(=O)c3cccs3)o2)cc1	-2%	0%	-6%	?	i	i
Cc1ccc(CNCC(O)(c2ccccc2)c2ccccc2)cc1	-11%	-6%	-12%	1%	i	i

High-throughput results as filed in PubChem BioAssay.
